The results in this text go back to article PMC5540273 (PLoS ONE, 2017).
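Also: KINOMEscan kinase panel screen.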

The subject of the experiment is MAP4K4. To be noted: concentration: 1 μM, replicates: in singlicate; n = 1.
As for `CC(C)(C)c1ccc2nccc(Nc3cccc(O)c3)c2c1` [GW856795], the “%Inh” value came to 23%. Take `COc1cc2c(cc1OCCN1CCNCC1)ncc1c3ccc(C#N)cc3[nH]c21`: the “%Inh” value stood at 32%. In the case of `COc1cc(Nc2nccc(-c3c(-c4cccc(NC(=O)c5c(F)cccc5F)c4)nn4ccccc34)n2)cc(OC)c1OC` [GSK323521], the “%Inh” value was determined as 0%. As to `Cc1ccc(S(=O)(=O)Nc2ccc(Nc3nccc(Nc4cccc5[nH]ncc45)n3)cc2)cc1` [GSK581271], the “%Inh” value worked out at 0%. Consider `CCc1ccc(-c2ccc3c(c2)-c2c(cnn2C)S(=O)(=O)N3C)cc1`, for which the “%Inh” value is recorded as 0%. In the case of `O=C(Nc1cccc(-c2nn3ncccc3c2-c2ccnc(Nc3ccccc3)n2)c1)c1c(F)cccc1F` [GSK198271] it was 33%.

In the case of `Fc1ccc(-c2ncn(C3CCNCC3)c2-c2ccnc(Oc3ccc(-c4ccccc4)cc3)n2)cc1` [SB-245391], the “%Inh” value came out at 9%.

Consider `CN(c1ccc(NC(=O)Nc2cc(C(F)(F)F)ccc2F)cc1)c1ccnc(Nc2ccc(S(N)(=O)=O)cc2)n1` [GW809893], for which the “%Inh” value came to 97.7%.

Regarding `CC(=O)Nc1nc2cnc(Nc3cc(NC(=O)c4cccc(C5(C#N)CC5)c4Cl)ccc3C)nc2s1`, the “%Inh” value stood at 17%. In the case of `Cl.c1ccc(-c2ccc3c(Nc4ccc5[nH]ncc5c4)ccnc3c2)nc1` [GW440137], the “%Inh” value came out at 0%.

`COc1cc(Nc2ncc3c(C)nc(-c4cc5ccccc5[nH]4)n3n2)cc(OC)c1OC` [GW869516]: the “%Inh” value is listed as 19%. As for `COC(=O)Nc1nc2ccc(Oc3ccc(NC(=O)Nc4cc(C(F)(F)F)ccc4F)cc3)cc2n1C.Cl` [GW692089], the “%Inh” value was found to be 0%. As to `Nc1n[nH]c2cnc(-c3ccccc3)cc12` [SB-642124], the “%Inh” value is 17%. `COc1cc(Nc2nccc(N3CCC(NC(=O)Nc4cccc(C(C)=O)c4)C3)n2)cc(OC)c1OC` (stereo not shown) [GSK1379753]: the “%Inh” value is 3%. In the case of `O=C(NC1CCN(c2ccnc(Nc3ccc(F)cc3)n2)C1)c1cc2ccccc2s1` (stereo not shown) [GSK1379716] it was 0%; in that of `c1ccc(-c2cnc3nccnn23)cc1` [AH20685], 0%; in that of `Nc1ncnc2c1nc(-c1ccccc1)n2-c1ccccc1` [SKF-97293], 0%.

As for `CN(C)Cc1ccc(-c2ccc3c(Nc4ccc(Oc5ccccn5)cc4)ccnc3c2)o1` [GW567148], the “%Inh” value is given as 6%. In the case of `COc1cc(Nc2nccc(N3CCC(NC(=O)c4cc5ccccc5s4)C3)n2)cc(OC)c1OC` (stereo not shown) [GSK1379760] it was 25%; in that of `Cl.Cl.NCC(NCc1ccc(-c2ccnc3[nH]ccc23)s1)c1ccccc1` (stereo not shown) [GSK1321565], 0%.

As for `Cl.NC(=O)c1cccc(Nc2nccc(Nc3ccc(Oc4c(Cl)cccc4Cl)c(Cl)c3)n2)c1` [GW659009], the “%Inh” value was 0%. Turning to `O=C(Nc1ccccc1F)NC1CCN(c2ccnc(Nc3ccc(F)cc3)n2)CC1` [GSK1379800], the “%Inh” value worked out at 0%.

Consider `Cc1ccc(C(=O)N2CC[C@@H](O)C2)cc1-n1c(C)cc(OCc2ccc(F)cc2F)c(Br)c1=O`, for which the “%Inh” value was determined as 6%. In the case of `CN(C)S(=O)(=O)c1cc(-c2ccc3nccc(-c4cccc(S(N)(=O)=O)c4)c3c2)cnc1N` [GSK1669921] it was 0%.

On to `O=c1[nH]cc(-c2ccc(N3CCOCC3)cc2)c2sc(-c3cn[nH]c3)cc12` [GSK2276055], for which the “%Inh” value worked out at 1%. As to `CCCCc1nn2ncccc2c1-c1ccnc(Nc2ccc(N3CCN(C)CC3)cc2)n1` [GW684941], the “%Inh” value was 0%.

`O=C(Nc1cccc(-c2nn3ccccc3c2-c2ccnc(Nc3cccc(F)c3)n2)c1)c1c(F)ccc(F)c1Cl` [GSK357952]: the “%Inh” value is given as 28%. As for `c1ccc(-c2n[nH]cc2Nc2ccnc3ccccc23)nc1` [GW694077], the “%Inh” value was found to be 20%. `COc1cc(Nc2nccc(-c3c(-c4cccc(NC(=O)c5c(F)cccc5F)c4)nn4ncccc34)n2)cc(OC)c1OC` [GSK327238]: the “%Inh” value came out at 67%.

`COc1cccc(C(=O)Nc2cccc(Oc3ccc4nc(NC(=O)C5CC5)cn4n3)c2)c1`: the “%Inh” value is reported as 48%.

In the case of `COCCOCCOc1cc2ncc3c4ccc(C#N)cc4[nH]c3c2cc1OC`, the “%Inh” value turned out to be 42%. For the compound `Nc1ncc(-c2ccc3nccc(-c4ccncc4)c3c2)cc1S(=O)(=O)N1CCOCC1` [GSK1627798], the “%Inh” value was 0%. To `Cc1cccc(NC(=O)Nc2ccc(Oc3ncnc4ccn(C)c34)cc2)c1` belongs 0%; to `CN1CCN(Cc2cccc(-c3ccc4c(Nc5ccc(Oc6ccccc6)cc5)ccnc4c3)c2)CC1` [GW578342], 0%.
